Test results published in PubChem BioAssay.
Calls of active or inactive are those of the source.

Experiments:
[1] = test system: PRMT1 (protein arginine N-methyltransferase 1); assay: PRMT1 binders on small-molecule microarrays, primary screen, biochemical, small-molecule microarray, 635 nm fluorescence (AID 1088); settings: small-molecule microarray binding, higher = more signal;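 note: binding of Prmt1 protein to compounds spotted on small-molecule microarray slides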
[2] = yeast growth modulation, basal conditions, primary screen, YJM789 clinical isolate, OD600, 24 h (AID 1089);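 note: growth of clinical yeast isolate S. cerevisiae YJM 789 seeded 1000 cells per well; test concentration not given here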; settings: S. cerevisiae YJM789 growth, higher = more signal, called active from +8 up or from −8 down
[3] = fission yeast growth modulation, primary screen, strain 972, OD600, 24 h, no modulator (AID 1090);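 note: basal condition with compound alone and no growth modifier present; test concentration not given here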; settings: S. pombe 972 growth, higher = more signal, called active from +8 up or from −8 down
[4] = S. cerevisiae growth modulation with rapamycin, primary screen, strain BY4716, OD600, 96 h (AID 1091); settings: higher = more signal, called active from +8 up or from −8 down; note: test concentration not given here
[5] = biological target: Torsin-1A-interacting protein 2 (Homo sapiens) (UniProt Q8NFQ8); assay: LULL1 binders on small-molecule microarray, primary screen, cell lysate, human LULL1 lysate, 635/667 nm fluorescence (AID 1092); settings: hLULL1 lysate binding, 635 nm fluorescence, higher = more signal;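 note: probe is lysate of COS7 cells overexpressing human LULL1; score merges per-feature 667 nm fluorescence with signal-to-noise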
Torsin-1A-interacting protein 2 (Homo sapiens), sequence (Q8NFQ8 whole entry, looked up): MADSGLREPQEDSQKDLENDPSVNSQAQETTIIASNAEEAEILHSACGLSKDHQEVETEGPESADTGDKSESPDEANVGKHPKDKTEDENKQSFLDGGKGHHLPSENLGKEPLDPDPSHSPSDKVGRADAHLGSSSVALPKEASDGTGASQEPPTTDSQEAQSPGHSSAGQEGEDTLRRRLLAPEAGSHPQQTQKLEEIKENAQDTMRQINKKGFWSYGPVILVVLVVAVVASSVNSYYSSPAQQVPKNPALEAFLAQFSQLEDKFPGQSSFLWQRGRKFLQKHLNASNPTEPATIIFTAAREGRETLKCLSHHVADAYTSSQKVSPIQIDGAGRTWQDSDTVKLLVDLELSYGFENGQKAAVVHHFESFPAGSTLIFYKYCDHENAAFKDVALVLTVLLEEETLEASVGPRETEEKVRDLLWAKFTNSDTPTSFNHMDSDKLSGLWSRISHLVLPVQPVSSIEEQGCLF

[6] = E. coli growth modulation, two-sided OD650, primary screen, E. coli filamentation project, strain DRC41, 24 h (AID 1093); settings: OD650, 24 h, higher = more signal, called active from +8 up or from −8 down;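 note: MC1000 strain lacking acrAB efflux and sulA so SOS filamentation is blocked; test concentration not given here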
[7] = small-molecule microarray binders of probe aLefty2, primary screen, biochemical, biotinylated probe, 635/667 nm fluorescence (AID 1094); settings: higher = more signal;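 note: score merges spot fluorescence near 667 nm with spot signal-to-noise ratio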
[8] = test system: Noggin (protein binding on small-molecule microarray); assay: Noggin binders on small-molecule microarray, primary screen, biochemical, 635/667 nm fluorescence (AID 1095); settings: 635 nm fluorescence, higher = more signal;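 note: score merges 667 nm feature fluorescence with signal to noise over triplicate slides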
[9] = biological target: Neurogenic locus notch homolog protein 3 (Homo sapiens) (UniProt Q9UM47); assay: NOTCH3 binders on small-molecule microarray, primary screen, biochemical, 635/667 nm fluorescence (AID 1096); settings: NOTCH3 binding, 635 nm fluorescence, higher = more signal
Neurogenic locus notch homolog protein 3 (Homo sapiens), sequence (Q9UM47 whole entry, looked up): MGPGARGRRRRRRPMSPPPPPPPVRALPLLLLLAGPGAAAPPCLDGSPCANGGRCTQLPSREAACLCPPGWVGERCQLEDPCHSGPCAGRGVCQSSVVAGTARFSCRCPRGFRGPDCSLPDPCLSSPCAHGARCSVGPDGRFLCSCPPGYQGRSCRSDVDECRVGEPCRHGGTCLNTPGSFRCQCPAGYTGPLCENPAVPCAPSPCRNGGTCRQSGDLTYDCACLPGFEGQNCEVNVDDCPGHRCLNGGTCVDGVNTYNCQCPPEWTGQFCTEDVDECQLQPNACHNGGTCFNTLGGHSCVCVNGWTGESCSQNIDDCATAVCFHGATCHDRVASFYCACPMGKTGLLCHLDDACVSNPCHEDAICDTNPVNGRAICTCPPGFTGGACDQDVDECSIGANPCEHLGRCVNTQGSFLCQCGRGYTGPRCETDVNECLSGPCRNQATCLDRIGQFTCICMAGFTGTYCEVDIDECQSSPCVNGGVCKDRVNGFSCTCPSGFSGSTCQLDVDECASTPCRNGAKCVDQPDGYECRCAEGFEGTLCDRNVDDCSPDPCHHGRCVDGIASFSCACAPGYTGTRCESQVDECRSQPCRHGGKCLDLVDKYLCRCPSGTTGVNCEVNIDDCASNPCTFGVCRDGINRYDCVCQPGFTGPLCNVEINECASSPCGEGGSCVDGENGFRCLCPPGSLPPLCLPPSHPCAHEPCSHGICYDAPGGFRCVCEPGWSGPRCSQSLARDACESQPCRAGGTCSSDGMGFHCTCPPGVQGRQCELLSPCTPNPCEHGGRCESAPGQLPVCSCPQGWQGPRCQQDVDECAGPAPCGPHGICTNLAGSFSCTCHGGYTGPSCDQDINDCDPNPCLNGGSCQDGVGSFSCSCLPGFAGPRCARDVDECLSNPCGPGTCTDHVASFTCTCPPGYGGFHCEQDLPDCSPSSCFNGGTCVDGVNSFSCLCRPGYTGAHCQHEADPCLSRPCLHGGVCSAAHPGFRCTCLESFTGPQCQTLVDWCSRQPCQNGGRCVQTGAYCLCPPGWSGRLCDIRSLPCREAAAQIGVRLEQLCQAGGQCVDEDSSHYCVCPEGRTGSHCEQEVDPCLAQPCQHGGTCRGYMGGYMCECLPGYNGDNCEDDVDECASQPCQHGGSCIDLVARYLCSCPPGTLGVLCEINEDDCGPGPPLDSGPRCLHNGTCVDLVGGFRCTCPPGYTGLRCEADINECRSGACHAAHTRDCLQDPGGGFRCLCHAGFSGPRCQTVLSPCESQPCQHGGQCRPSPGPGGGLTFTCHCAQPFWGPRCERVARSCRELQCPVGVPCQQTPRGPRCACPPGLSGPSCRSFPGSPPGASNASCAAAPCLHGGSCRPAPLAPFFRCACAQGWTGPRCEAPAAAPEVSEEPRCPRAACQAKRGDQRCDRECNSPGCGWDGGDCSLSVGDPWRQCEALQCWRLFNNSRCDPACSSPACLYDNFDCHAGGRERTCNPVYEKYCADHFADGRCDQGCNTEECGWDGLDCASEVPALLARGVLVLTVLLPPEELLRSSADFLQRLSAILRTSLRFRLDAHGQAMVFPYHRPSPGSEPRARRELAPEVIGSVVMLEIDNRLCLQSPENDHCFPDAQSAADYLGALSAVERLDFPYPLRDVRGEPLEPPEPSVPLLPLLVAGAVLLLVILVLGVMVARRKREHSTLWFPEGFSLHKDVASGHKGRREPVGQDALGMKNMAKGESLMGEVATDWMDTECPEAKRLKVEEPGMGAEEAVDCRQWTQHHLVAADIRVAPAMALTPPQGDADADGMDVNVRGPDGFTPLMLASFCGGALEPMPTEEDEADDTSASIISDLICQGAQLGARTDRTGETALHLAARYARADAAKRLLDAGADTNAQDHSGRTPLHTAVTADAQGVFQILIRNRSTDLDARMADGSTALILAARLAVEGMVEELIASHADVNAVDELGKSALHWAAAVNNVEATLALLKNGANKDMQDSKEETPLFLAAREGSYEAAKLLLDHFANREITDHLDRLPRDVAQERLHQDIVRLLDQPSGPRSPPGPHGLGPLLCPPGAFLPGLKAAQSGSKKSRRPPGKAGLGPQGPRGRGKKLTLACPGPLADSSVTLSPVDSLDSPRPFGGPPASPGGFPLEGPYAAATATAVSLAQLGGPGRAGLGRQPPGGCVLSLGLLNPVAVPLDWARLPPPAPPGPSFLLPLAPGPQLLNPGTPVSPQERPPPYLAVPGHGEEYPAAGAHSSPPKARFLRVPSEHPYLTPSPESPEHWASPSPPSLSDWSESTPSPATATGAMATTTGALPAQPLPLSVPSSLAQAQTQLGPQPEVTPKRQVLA

[10] = small-molecule microarray binders of probe aEGFR, primary screen, biochemical, biotinylated probe, 635/667 nm fluorescence (AID 1097); settings: higher = more signal;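 note: probe is a biotinylated anti-EGFR antibody binding compounds printed on slides; score combines fluorescence near 667 nm and signal to noise of each spot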
[11] = test system: Plasmodium falciparum Sir2 (PF13_0152, Sir2A); assay: pfSir2 binders on small-molecule microarrays, primary screen, biochemical, small-molecule microarray, 635 nm fluorescence (AID 1098); settings: small-molecule microarray binding, fluorescence 635 nm; higher = more signal;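 note: score merges spot fluorescence intensity with its signal-to-noise ratio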
[12] = small-molecule microarray binders of probe aDKK1, primary screen, biochemical, biotinylated probe, 635/667 nm fluorescence (AID 1099); settings: higher = more signal;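 note: score merges 667nm spot fluorescence with signal to noise across triplicate slides; reference of the scale not given here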
[13] = small-molecule microarray binders of probe aCHRDL2, primary screen, biochemical, biotinylated probe, 635/667 nm fluorescence (AID 1100); settings: higher = more signal
[14] = splicing luciferase reporter signal modulators, primary screen, spliceosome inhibition project, cell-based, HEK293, splice +/- reporter (AID 1101); settings: luminescence, 24 h, higher = more signal, called active from +8 up or from −8 down;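 note: HEK293 cells carrying a splicing-competent luciferase reporter gene; test concentration not given here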
[15] = biological target: Fibroblast growth factor 10 (Homo sapiens) (UniProt O15520); assay: FGF10 binders on small-molecule microarrays, primary screen, biochemical, small-molecule microarray, 635 nm fluorescence (AID 1102); settings: FGF10 binding, fluorescence 635 nm, higher = more signal
Fibroblast growth factor 10 (Homo sapiens), sequence (O15520 whole entry, looked up): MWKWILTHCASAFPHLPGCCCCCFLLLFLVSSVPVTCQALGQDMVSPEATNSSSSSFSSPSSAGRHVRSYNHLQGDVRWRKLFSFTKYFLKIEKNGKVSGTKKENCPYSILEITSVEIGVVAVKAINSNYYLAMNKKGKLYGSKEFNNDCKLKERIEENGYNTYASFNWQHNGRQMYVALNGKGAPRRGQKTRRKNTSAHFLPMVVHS

[16] = test system: glycogen synthase kinase-3 (GSK3A per assay name; protocol says GSK3B); assay: GSK3 binders on small-molecule microarrays, primary screen, biochemical, small-molecule microarray, 635 nm fluorescence, GSK3A (AID 1103); settings: small-molecule microarray binding, fluorescence 635 nm; higher = more signal; note: the record names both GSK3A and GSK3B
[17] = biological target: Epidermal growth factor receptor (Homo sapiens) (UniProt P00533); assay: EGFR binders on small-molecule microarrays, primary screen, biochemical, small-molecule microarray, 635 nm fluorescence (AID 1104); settings: EGFR binding, higher = more signal;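 note: score merges 667 nm emission intensity with spot signal to noise over triplicate slides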
Epidermal growth factor receptor (Homo sapiens), sequence (P00533 whole entry, looked up): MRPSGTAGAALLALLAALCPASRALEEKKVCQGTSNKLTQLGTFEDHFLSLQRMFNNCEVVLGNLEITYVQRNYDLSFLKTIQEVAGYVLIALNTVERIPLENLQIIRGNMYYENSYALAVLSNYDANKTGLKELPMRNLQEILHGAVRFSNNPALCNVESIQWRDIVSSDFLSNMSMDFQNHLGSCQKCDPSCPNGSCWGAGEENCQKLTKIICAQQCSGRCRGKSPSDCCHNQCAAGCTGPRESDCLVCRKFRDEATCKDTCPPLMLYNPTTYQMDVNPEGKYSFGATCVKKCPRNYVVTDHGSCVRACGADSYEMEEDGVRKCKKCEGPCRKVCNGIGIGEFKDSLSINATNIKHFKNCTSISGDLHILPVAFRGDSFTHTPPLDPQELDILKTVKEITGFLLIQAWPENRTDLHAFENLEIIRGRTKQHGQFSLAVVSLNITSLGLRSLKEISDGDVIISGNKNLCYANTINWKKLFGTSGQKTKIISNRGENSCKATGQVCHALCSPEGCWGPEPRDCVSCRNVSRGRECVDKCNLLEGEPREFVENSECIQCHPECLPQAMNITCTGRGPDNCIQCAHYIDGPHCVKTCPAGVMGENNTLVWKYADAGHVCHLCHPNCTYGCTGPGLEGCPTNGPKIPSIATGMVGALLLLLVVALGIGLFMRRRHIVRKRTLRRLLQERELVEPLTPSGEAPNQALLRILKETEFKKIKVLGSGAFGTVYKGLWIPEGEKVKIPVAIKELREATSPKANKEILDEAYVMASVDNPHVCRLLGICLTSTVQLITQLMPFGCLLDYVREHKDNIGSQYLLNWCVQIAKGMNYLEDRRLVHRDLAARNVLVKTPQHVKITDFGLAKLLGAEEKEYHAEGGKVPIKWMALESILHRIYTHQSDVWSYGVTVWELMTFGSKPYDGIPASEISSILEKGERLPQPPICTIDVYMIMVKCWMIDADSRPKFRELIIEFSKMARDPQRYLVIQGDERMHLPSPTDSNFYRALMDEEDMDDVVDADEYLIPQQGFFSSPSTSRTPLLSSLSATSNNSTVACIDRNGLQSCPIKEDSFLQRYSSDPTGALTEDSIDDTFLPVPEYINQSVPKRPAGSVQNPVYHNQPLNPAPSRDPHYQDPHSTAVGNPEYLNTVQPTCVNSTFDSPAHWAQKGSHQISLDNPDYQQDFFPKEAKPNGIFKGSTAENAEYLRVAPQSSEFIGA

[18] = biological target: Follistatin-related protein 3 (Homo sapiens) (UniProt O95633); assay: FSTL3 binders on small-molecule microarrays, primary screen, biochemical, small-molecule microarray, 635 nm fluorescence (AID 1105); settings: FSTL3 binding, higher = more signal;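 note: score merges emission near 667 nm and signal to noise per printed spot across three slides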
Follistatin-related protein 3 (Homo sapiens), sequence (O95633 whole entry, looked up): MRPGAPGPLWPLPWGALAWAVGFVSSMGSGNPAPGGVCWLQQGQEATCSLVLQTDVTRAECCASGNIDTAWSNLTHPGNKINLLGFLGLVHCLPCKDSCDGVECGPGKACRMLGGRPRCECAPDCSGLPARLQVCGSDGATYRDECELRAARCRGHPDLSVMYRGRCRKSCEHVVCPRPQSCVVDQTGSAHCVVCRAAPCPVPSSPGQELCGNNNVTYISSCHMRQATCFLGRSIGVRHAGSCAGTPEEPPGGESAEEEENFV

[19] = biological target: Dickkopf-related protein 1 (Homo sapiens) (UniProt O94907); assay: DKK1 binders on small-molecule microarrays, primary screen, biochemical, small-molecule microarray, 635 nm fluorescence scan (AID 1106); settings: DKK1 binding, higher = more signal;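 note: score merges emission near 667 nm with signal to noise over three replicate slides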
Dickkopf-related protein 1 (Homo sapiens), sequence (O94907 whole entry, looked up): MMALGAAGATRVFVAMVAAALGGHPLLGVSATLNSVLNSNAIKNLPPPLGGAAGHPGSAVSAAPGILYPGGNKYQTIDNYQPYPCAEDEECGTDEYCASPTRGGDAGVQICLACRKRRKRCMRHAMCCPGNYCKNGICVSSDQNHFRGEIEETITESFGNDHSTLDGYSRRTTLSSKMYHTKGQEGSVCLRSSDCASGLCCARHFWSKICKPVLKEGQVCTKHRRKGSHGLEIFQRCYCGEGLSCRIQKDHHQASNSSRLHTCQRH

[20] = test system: Inhibin beta A chain (activin A); assay: INHBA (activin A) binders on microarrays, primary screen, biochemical, small-molecule microarray, 635 nm fluorescence scan (AID 1107); settings: small-molecule microarray binding, higher = more signal;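 note: mouse activin A protein probed at 4.33 µg/mL on printed slides; score merges bound-protein fluorescence near 667 nm with spot signal-to-noise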

Structure (SMILES)	composite z-score [1]	z-score [2]	z-score [3]	z-score [4]	composite z-score [5]	z-score [6]	composite z-score [7]	composite z-score [8]	composite z-score [9]	composite z-score [10]	composite z-score [11]	composite z-score [12]	composite z-score [13]	z-score [14]	composite z-score [15]	composite z-score [16]	composite z-score [17]	composite z-score [18]	composite z-score [19]	composite z-score [20]
C=C(/C(=C/C[C@H](OC(=O)c1ccncc1)c1ccc(CO)o1)c1cnc2ccccc2c1)C(C)C	1.52	1.22 (inactive)	-1.67 (inactive)	0.433 (inactive)	0.947	-0.358 (inactive)	0.0249	0.963	1.05	0.523	0.614	-0.173	-0.304	0.984 (inactive)	1.41	1.16	0.932	1.46	0.791	1.81
COc1cc(C(O)C2C=CC3C(=O)N(C)C(=O)C3N2Nc2ccccc2)cc(OC)c1OC (stereo not given)	1.33	0.0446 (inactive)	-0.549 (inactive)	-0.299 (inactive)	3.62	0.238 (inactive)	0.581	-0.339	1.11	0.197	1.66	1.22	0.655	-0.0318 (inactive)	0.581	1.25	-0.206	0.595	-0.543	0.916
O=C1N(Cc2ccccc2)c2ccccc2C[C@]12N=C(c1ccc(OCCCO)cc1)O[C@@H]2c1ccccc1	1.21	1.1 (inactive)	0.6 (inactive)	5.61 (inactive)	2.42	0.316 (inactive)	0.102	0.885	1.03	-0.0549	0.25	0.035	0.333	0.214 (inactive)	0.796	0.914	0.498	0.935	0.271	0.736
CS(=O)(=O)CCOC(=O)C1=CC(c2ccc(CO)cc2)=CC(C2CC2)N(Cc2sc3ccccc3c2Cl)C=C1C(=O)OCCS(C)(=O)=O (stereo not given)	1.46	-0.348 (inactive)	-3.82 (inactive)	-1.23 (inactive)	1.67	-3.01 (inactive)	0.106	0.471	0.946	-0.0188	0.677	0.251	0.365	2.53 (inactive)	0.686	0.519	0.645	1.21	0.334	1.63
CC(C)N1C(=O)C[C@@](C(=O)NC2CC2)(c2ccc([N+](=O)[O-])cc2)[C@H]1c1ccc(CO)cc1	0.978	-0.195 (inactive)	-1.08 (inactive)	0.601 (inactive)	3.25	0.718 (inactive)	0.0702	-1.15	-0.46	-0.281	-0.66	0.34	0.993	-1.34 (inactive)	-0.576	-0.3	-1.18	-1.1	-0.674	-1.48
